Results as given in PubChem BioAssay AID1159580 (chemical genetic matrix, 2015).
About 2,000 (36%) of roughly 5,500 compounds were called active. Not shown: some 18% with an inconclusive outcome. No stated cut-off is given here; in the data, active means normalized growth mostly below about 0.91 (no sharp cut-off); inconclusive means no clear call, values can overlap the other calls; inactive means mostly above about 0.92. The list shows a part of the results.

Test: chemical genetic growth profiling, strain panel (AID 1159580);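 further: tested at 20 µM; growth read once vehicle control cultures reached saturation at 30 °C; 1 = growth at the plate median or of vehicle wells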
Settings: growth OD

Measured: normalized growth

C#CCCCCCCCCCCCC(O)CC(O)CO (configuration not stated)
inactive: S. cerevisiae deletion strains, locus YJR075W, strain HOC1, stronger effect = lower value 0.987 | S. cerevisiae deletion strains, locus YKL009W, strain mrt4, stronger effect = lower value 1 | S. cerevisiae deletion strains, locus YKL068W, stronger effect = lower value 1.01 | S. cerevisiae deletion strains, locus YKL085W, strain MDH1 (second series), stronger effect = lower value 1.01 | S. cerevisiae deletion strains, locus YKL085W, strain MDH1, stronger effect = lower value 1.01 | S. cerevisiae deletion strains, locus YKL160W, strain elf1, stronger effect = lower value 0.97 | S. cerevisiae deletion strains, locus YKL190W, strain CNB1, stronger effect = lower value 0.999 | S. cerevisiae deletion strains, locus YKR001C, strain vps1, stronger effect = lower value 1 | S. cerevisiae deletion strains, locus YKR026C, strain gcn3, stronger effect = lower value 0.982 | S. cerevisiae deletion strains, locus YKR091W, strain srl3, stronger effect = lower value 0.979 | S. cerevisiae deletion strains, locus YLL001W, strain dnm1, stronger effect = lower value 0.961 | S. cerevisiae deletion strains, locus YLL026W, stronger effect = lower value 0.993 | S. cerevisiae deletion strains, locus YLL041C, strain sdh2, stronger effect = lower value 0.986 | S. cerevisiae deletion strains, locus YLR027C, strain aat2, stronger effect = lower value 0.986 | S. cerevisiae deletion strains, locus YLR039C, strain RIC1, stronger effect = lower value 1.08 | S. cerevisiae deletion strains, locus YLR058C, strain SHM2, stronger effect = lower value 1 | S. cerevisiae deletion strains, locus YLR102C, strain apc9, stronger effect = lower value 1.01 | S. cerevisiae deletion strains, locus YLR221C, strain rsa3, stronger effect = lower value 0.974 | S. cerevisiae deletion strains, locus YLR258W, strain gsy2, stronger effect = lower value 0.99 | S. cerevisiae deletion strains, locus YLR262C, strain YPT6 (second series), stronger effect = lower value 0.966 | S. cerevisiae deletion strains, locus YLR262C, strain YPT6, stronger effect = lower value 1.07 | S. cerevisiae deletion strains, locus YLR268W, strain sec22, stronger effect = lower value 1 | S. cerevisiae deletion strains, locus YLR320W, strain mms22, stronger effect = lower value 0.946 | S. cerevisiae deletion strains, locus YLR330W, strain CHS5, stronger effect = lower value 0.99 | S. cerevisiae deletion strains, locus YLR342W, strain FKS1 (second series), stronger effect = lower value 0.975 | S. cerevisiae deletion strains, locus YLR342W, strain FKS1, stronger effect = lower value 0.985 | S. cerevisiae deletion strains, locus YLR357W, strain rsc2, stronger effect = lower value 0.954 | S. cerevisiae deletion strains, locus YLR370C, strain arc18, stronger effect = lower value 0.985 | S. cerevisiae deletion strains, locus YLR371W, strain rom2, stronger effect = lower value 1.01 | S. cerevisiae deletion strains, locus YLR384C, strain iki3, stronger effect = lower value 0.98 | S. cerevisiae deletion strains, locus YLR418C, strain cdc73, stronger effect = lower value 1.02 | S. cerevisiae deletion strains, locus YML016C, strain PPZ1, stronger effect = lower value 1 | S. cerevisiae deletion strains, locus YML032C, strain rad52, stronger effect = lower value 1.02 | S. cerevisiae deletion strains, locus YML120C, strain ndi1, stronger effect = lower value 0.986 | S. cerevisiae deletion strains, locus YML124C, strain tub3, stronger effect = lower value 1.01 | S. cerevisiae deletion strains, locus YMR058W, strain fet3, stronger effect = lower value 0.991 | S. cerevisiae deletion strains, locus YMR078C, strain ctf18, stronger effect = lower value 1 | S. cerevisiae deletion strains, locus YMR125W, strain sto1, stronger effect = lower value 0.967 | S. cerevisiae deletion strains, locus YMR129W, stronger effect = lower value 0.988 | S. cerevisiae deletion strains, locus YMR205C, strain PFK2, stronger effect = lower value 0.962 | S. cerevisiae deletion strains, locus YMR223W, strain ubp8, stronger effect = lower value 1.01 | S. cerevisiae deletion strains, locus YMR231W, strain pep5, stronger effect = lower value 0.974 | S. cerevisiae deletion strains, locus YMR263W, strain SAP30, stronger effect = lower value 1 | S. cerevisiae deletion strains, locus YMR307W, strain GAS1, stronger effect = lower value 1.19 | S. cerevisiae deletion strains, locus YNL067W, strain RPL9B, stronger effect = lower value 0.987 | S. cerevisiae deletion strains, locus YNL071W, strain lat1, stronger effect = lower value 0.988 | S. cerevisiae deletion strains, locus YNL128W, strain TEP1, stronger effect = lower value 1.01 | S. cerevisiae deletion strains, locus YNL153C, strain GIM3, stronger effect = lower value 1 | S. cerevisiae deletion strains, locus YNL209W, strain ssb2, stronger effect = lower value 0.996 | S. cerevisiae deletion strains, locus YNL233W, strain BNI4, stronger effect = lower value 0.991 | S. cerevisiae deletion strains, locus YNL248C, strain rpa49, stronger effect = lower value 0.97 | S. cerevisiae deletion strains, locus YNL250W, strain rad50, stronger effect = lower value 1.03 | S. cerevisiae deletion strains, locus YNL271C, strain bni1, stronger effect = lower value 1.02 | S. cerevisiae deletion strains, locus YNL298W, strain CLA4, stronger effect = lower value 1.01 | S. cerevisiae deletion strains, locus YNL307C, strain MCK1, stronger effect = lower value 0.98 | S. cerevisiae deletion strains, locus YNL322C, strain KRE1 (second series), stronger effect = lower value 0.978 | S. cerevisiae deletion strains, locus YNL322C, strain KRE1, stronger effect = lower value 1 | S. cerevisiae deletion strains, locus YNR049C, strain mso1, stronger effect = lower value 0.992 | S. cerevisiae deletion strains, locus YNR052C, strain pop2, stronger effect = lower value 1.01 | S. cerevisiae deletion strains, locus YOL006C, strain TOP1, stronger effect = lower value 0.96 | S. cerevisiae deletion strains, locus YOL012C, strain htz1 0.976 | S. cerevisiae deletion strains, locus YOL147C, strain pex11, stronger effect = lower value 1 | S. cerevisiae deletion strains, locus YOR001W, strain rrp6, stronger effect = lower value 0.998 | S. cerevisiae deletion strains, locus YOR061W, strain CKA2, stronger effect = lower value 0.921 | S. cerevisiae deletion strains, locus YOR069W, strain VPS5, stronger effect = lower value 1 | S. cerevisiae deletion strains, locus YOR070C, strain gyp1, stronger effect = lower value 0.977 | S. cerevisiae deletion strains, locus YOR080W, strain dia2, stronger effect = lower value 0.994 | S. cerevisiae deletion strains, locus YOR083W, strain WHI5, stronger effect = lower value 0.95 | S. cerevisiae deletion strains, locus YOR106W, strain vam3, stronger effect = lower value 0.977 | S. cerevisiae deletion strains, locus YOR136W, strain idh2, stronger effect = lower value 0.998 | S. cerevisiae deletion strains, locus YOR144C, strain elg1, stronger effect = lower value 1.01 | S. cerevisiae deletion strains, locus YOR184W, strain ser1, stronger effect = lower value 1.01 | S. cerevisiae deletion strains, locus YOR265W, strain rbl2, stronger effect = lower value 0.99 | S. cerevisiae deletion strains, locus YOR270C, strain vph1, stronger effect = lower value 0.944 | S. cerevisiae deletion strains, locus YOR290C, strain snf2, stronger effect = lower value 0.948 | S. cerevisiae deletion strains, locus YOR316C, strain cot1, stronger effect = lower value 1.01 | S. cerevisiae deletion strains, locus YPL051W, strain arl3, stronger effect = lower value 0.989 | S. cerevisiae deletion strains, locus YPL055C, strain LGE1, stronger effect = lower value 0.994 | S. cerevisiae deletion strains, locus YPL078C, strain atp4, stronger effect = lower value 0.981 | S. cerevisiae deletion strains, locus YPL106C, strain sse1, stronger effect = lower value 0.981 | S. cerevisiae deletion strains, locus YPL240C, strain hsp82, stronger effect = lower value 0.998 | S. cerevisiae deletion strains, locus YPL241C, strain CIN2, stronger effect = lower value 1 | S. cerevisiae deletion strains, locus YPL256C, strain CLN2, stronger effect = lower value 0.881 | S. cerevisiae deletion strains, locus YPR119W, strain clb2, stronger effect = lower value 1.01 | S. cerevisiae deletion strains, locus YPR141C, strain kar3, stronger effect = lower value 1.04 | S. cerevisiae deletion strains, locus YPR163C, strain tif3, stronger effect = lower value 0.997 | S. cerevisiae deletion strains, locus YPR167C, strain met16, stronger effect = lower value 1.01 | S. cerevisiae deletion strains, strain wtn01, stronger effect = lower value 1.01 | S. cerevisiae strains, strain wild type, stronger effect = lower value 0.992
active: S. cerevisiae deletion strains, locus YLR113W, strain HOG1, stronger effect = lower value 0.832 | S. cerevisiae deletion strains, locus YNL183C, strain NPR1, stronger effect = lower value 0.774 | S. cerevisiae deletion strains, locus YOR231W, strain MKK1, stronger effect = lower value 0.851
